The values below come from PubChem BioAssay.

Experiment [1] in a line: HepG2 liver cancer cell viability effects, profiling panel, resazurin fluorescence, 24 h, PK04 Diversity Set (AID 1172). Also: test concentration not given here. Conditions: higher = more signal. In general terms: Resazurin is reduced to fluorescent resorufin, in cell work by metabolically active cells.
Experiment [2] in a line: basal S. cerevisiae growth modulation, no modifier, primary screen, OD600, strain BY4716, 24 h, basal condition (AID 1173). Conditions: OD600, 24 h, higher = more signal, called active from +8 up or from −8 down.
The nature of experiment [3]: MM1S myeloma cell viability, profiling panel, resazurin fluorescence, basal, 24 h, PK04 Diversity Set (AID 1174).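 Also: MM1S multiple myeloma cell line; test concentration not given here.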 Conditions: higher = more signal, called active from +8 up or from −8 down.
For experiment [4], the target named is Dihydroorotate dehydrogenase (quinone), mitochondrial (Plasmodium falciparum (isolate 3D7)) (UniProt Q08210). The experiment is described as follows: PfDHODH enzyme inhibitors, primary screen, biochemical, C-terminal His tag, absorbance 600 nm (AID 1175).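 Also: recombinant parasite enzyme with a five histidine tag at its C terminus; test concentration not given here.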 Conditions: DCIP absorbance 600 nm, higher = more signal, called active from +8 up or from −8 down.
Experiment [5] is described as follows: P. aeruginosa biofilm formation inhibitors, primary screen, strain PAO1, LB-PBS medium, absorbance 600 nm (AID 1176). Also: test concentration not given here. Conditions: P. aeruginosa PAO1 growth/biofilm, A600, 12 h; higher = more signal.
A short description of experiment [6]: S. cerevisiae RM11-1a growth modifiers, primary screen, strain RM11-1a, OD600, basal, 24 h (AID 1177).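 Also: cultures grown under basal conditions with no added stressor; test concentration not given here.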 Conditions: OD600, 24 h, higher = more signal, called active from +8 up or from −8 down.
Experiment [7] in a line: E. coli acrAB mutant growth effects, primary screen, E. coli filamentation inducers, strain DRC39, OD650, 24 h (AID 1178).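 Also: growth measured as culture turbidity by optical density at 650 nm; test concentration not given here.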 Conditions: higher = more signal, called active from +8 up or from −8 down.
A short description of experiment [8]: E. coli acrAB mutant growth effects, primary screen, E. coli filamentation inducers, strain DRC39, OD650, 48 h (AID 1179).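 Also: screen aims at cell division blockers that make cells filament.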 Conditions: E. coli DRC39 delta-acrAB growth, higher = more signal, called active from +8 up or from −8 down.
Experiment [9] can be described thus: RPMI8226 myeloma cell viability, profiling panel, resazurin fluorescence, basal, 24 h, PK04 Diversity Set (AID 1180).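 Also: RPMI8826 multiple myeloma cell line at 5000 cells per well; test concentration not given here.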 Conditions: higher = more signal.
Experiment [10] concerns the target E3 ubiquitin-protein ligase XIAP (Homo sapiens) (UniProt P98170). Put plainly: XIAP binders, primary screen, biophysical, small-molecule microarray, fluorescence 635 nm (AID 1181).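 Also: score merges 667 nm emission and signal to noise over triplicate slides.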 Conditions: small-molecule microarray binding, higher = more signal.

Structures are written as SMILES. Activity calls are given as the source filed them. Unless noted, no rule for the calls is given here.

Chain of E3 ubiquitin-protein ligase XIAP (Homo sapiens) (P98170 whole entry, looked up): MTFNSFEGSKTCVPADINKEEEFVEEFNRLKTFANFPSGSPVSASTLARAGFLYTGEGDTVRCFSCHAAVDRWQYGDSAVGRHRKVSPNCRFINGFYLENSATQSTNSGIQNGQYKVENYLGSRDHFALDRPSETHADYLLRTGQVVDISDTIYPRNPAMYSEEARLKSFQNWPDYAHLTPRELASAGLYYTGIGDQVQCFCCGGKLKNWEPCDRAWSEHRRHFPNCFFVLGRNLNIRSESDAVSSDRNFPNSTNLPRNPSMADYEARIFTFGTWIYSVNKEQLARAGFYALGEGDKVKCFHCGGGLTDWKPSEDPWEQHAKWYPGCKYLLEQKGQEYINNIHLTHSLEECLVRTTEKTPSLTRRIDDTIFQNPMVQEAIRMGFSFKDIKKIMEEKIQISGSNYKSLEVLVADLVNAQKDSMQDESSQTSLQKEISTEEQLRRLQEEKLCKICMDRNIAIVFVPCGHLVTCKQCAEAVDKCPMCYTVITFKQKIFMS
Chain of Dihydroorotate dehydrogenase (quinone), mitochondrial (Plasmodium falciparum (isolate 3D7)) (Q08210 whole entry, looked up): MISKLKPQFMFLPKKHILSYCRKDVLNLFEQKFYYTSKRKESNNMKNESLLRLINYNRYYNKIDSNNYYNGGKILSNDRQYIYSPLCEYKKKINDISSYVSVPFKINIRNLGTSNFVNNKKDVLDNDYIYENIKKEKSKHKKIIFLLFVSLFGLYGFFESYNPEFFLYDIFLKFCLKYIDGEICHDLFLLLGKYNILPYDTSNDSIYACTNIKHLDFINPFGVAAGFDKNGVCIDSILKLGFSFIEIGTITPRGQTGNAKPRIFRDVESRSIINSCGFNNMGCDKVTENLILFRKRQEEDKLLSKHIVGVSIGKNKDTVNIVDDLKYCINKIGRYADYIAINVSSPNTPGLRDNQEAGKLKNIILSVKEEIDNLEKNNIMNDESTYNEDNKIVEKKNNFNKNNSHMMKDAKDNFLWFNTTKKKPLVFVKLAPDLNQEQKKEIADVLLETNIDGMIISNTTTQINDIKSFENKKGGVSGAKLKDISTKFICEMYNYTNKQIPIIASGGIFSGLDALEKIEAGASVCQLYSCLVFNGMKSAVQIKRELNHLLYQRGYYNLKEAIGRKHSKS

In the case of `COCC1=C2[C@@H](CCc3ccccc3)OB(O)C[C@@H]2[C@@H]2C(=O)C=CC(=O)[C@@H]2C1`, the z-score in experiment [1] was -1.15; in experiment [2] it was -5.61 (inactive); in [3], -0.997 (inactive); in [5], 0.106 (inactive); in experiment [6], -0.143 (inactive); in experiment [7], -0.244 (inactive). The figures for the z-score in experiment [8] and in experiment [9] were 0.0271 (inactive) and -0.878, respectively. Further, the composite z-score in experiment [4] was -4.14 (inactive); in [10], 0.906.

Turning to `COC(=O)[C@@]1(Cc2ccc(OC)cc2)[C@H]2c3cc(C(=O)N(C)C)n(C[C@H](O)CO)c3C[C@H]2CN1C(=O)c1ccccc1`, the z-score in experiment [1] was -1.17; in experiment [2], 1.02 (inactive); in [3], -2.31 (inactive); in [5] it was 2.01 (inactive); in [6], 0.166 (inactive); in experiment [7], -1.46 (inactive). Moreover, the z-score in experiment [8] was -1.11 (inactive); in [9], -1.95. Moreover, the composite z-score in experiment [4] is -0.791 (inactive); in experiment [10], 0.441.

In the case of `CC(C)Cc1ccc(CN2CC[C@@H](NC(=O)Nc3ccccc3)C2)cc1`, the z-score is -5.14 in experiment [1]; -17.3 (active) in [2]; -9.38 (active) in experiment [3]; 0.294 (inactive) in experiment [5]; -4.95 (inactive) in [6]; 0.451 (inactive) in experiment [7]. Also, the z-score in experiment [8] is -0.748 (inactive); in experiment [9], -4.87. Also, the composite z-score is 0.545 (inactive) in [4] and -0.209 in experiment [10].

With `COc1ccccc1CN1C(=O)c2ccccc2[C@@]2(Cc3ccccc3N(CC(F)(F)F)C2=O)[C@@H]1c1ccc(CO)cc1`, the z-score was -0.108 in [1]; 0.981 (inactive) in [2]; -0.987 (inactive) in experiment [3]; 0.723 (inactive) in experiment [5]; 0.36 (inactive) in experiment [6]; 0.224 (inactive) in experiment [7]. Further, the values for the z-score in experiment [8] and in experiment [9] were 0.499 (inactive) and -0.624, respectively. Besides, the composite z-score in experiment [4] was -11.7 (active); in [10] it was 0.0819.

For `N#Cc1ccc(NN2C(C(O)c3ccc(F)cc3)C=CC3C(=O)N(c4ccccc4)C(=O)C32)cc1` (stereo not given), the z-score in experiment [1] was -0.587; in [2], -0.0167 (inactive); in experiment [3], -0.388 (inactive); in [5], 0.695 (inactive); in experiment [6], 0.222 (inactive); in experiment [7], -1.06 (inactive). For the same compound, the z-score is -0.405 (inactive) in experiment [8] and -0.67 in experiment [9]. Also, the results for the composite z-score in [4] and in experiment [10] were 0.37 (inactive) and 0.0651, respectively.

Consider `COCCCNC(=O)[C@@]1(Cc2ccccc2CN=[N+]=[N-])N=C(c2ccc(OCCCO)cc2)O[C@H]1c1ccccc1`, for which the z-score is 0.636 in [1]; 0.41 (inactive) in experiment [2]; -0.88 (inactive) in experiment [3]; -0.317 (inactive) in experiment [5]; 1.92 (inactive) in [6]; 1.28 (inactive) in experiment [7]. The z-score in experiment [8] is 0.242 (inactive); in experiment [9] it was -1.75. Further, the composite z-score in experiment [4] is 1.22 (inactive); in experiment [10] it was -0.052.

`COc1ccc(CCNC(=O)[C@@]2(Sc3ccc(C)cc3)CC(=O)N(C3Cc4ccccc4C3)[C@@H]2c2ccc(CO)cc2)cc1`: the z-score in experiment [1] was 0.115; in experiment [2], 0.293 (inactive); in experiment [3], -1.13 (inactive); in experiment [5] it was 0.31 (inactive); in experiment [6], -0.255 (inactive); in experiment [7] it was 0.514 (inactive). In addition, the z-score is 0.005 (inactive) in [8] and 0.136 in experiment [9]. Also, the composite z-score in experiment [4] was -0.396 (inactive); in [10], 2.04.

As to `[N-]=[N+]=Nc1ccccc1[C@@H]1OC(c2ccc(OCCCO)cc2)=N[C@]1(Cc1ccccc1)C(=O)NCC(O)CO` (stereo not given in full), the z-score in [1] was 0.0381; in experiment [2], -2.75 (inactive); in [3], -0.53 (inactive); in experiment [5], -0.291 (inactive); in experiment [6], 1.06 (inactive); in experiment [7], 2.24 (inactive). Moreover, the z-score in experiment [8] was 0.783 (inactive); in experiment [9], -0.71. In addition, the composite z-score in experiment [4] was 0.255 (inactive); in experiment [10] it was 0.366.

Turning to `CCCNC(=O)[C@@]1(c2ccc([N+](=O)[O-])cc2)CC(=O)N(C2CCCCC2)[C@@H]1c1ccc(CO)cc1`, the z-score is -0.347 in experiment [1]; 0.262 (inactive) in experiment [2]; 0.411 (inactive) in [3]; 0.304 (inactive) in [5]; 1.83 (inactive) in experiment [6]; 0.117 (inactive) in experiment [7]. For the same compound, the z-score in experiment [8] is -0.194 (inactive); in [9], 0.543. Besides, the composite z-score is 0.666 (inactive) in experiment [4] and -0.173 in experiment [10].

Regarding `COC(=O)CCCCCCC(=O)Nc1ccc(NC(=O)CCCC[P+](c2ccccc2)(c2ccccc2)c2ccccc2)cc1`, the z-score in [1] is 1.45; in experiment [2] it was -1.95 (inactive); in experiment [3] it was 0.687 (inactive); in [5], -1.01 (inactive); in experiment [6], 1.68 (inactive); in experiment [7], -17.1 (active). The z-score in experiment [8] was -5.78 (inactive); in experiment [9], 0.347. Further, the composite z-score in experiment [4] is -1.77 (inactive); in [10], -0.127.
